PubChem BioAssay (NCATS)
Several values for one entry are separate records, joined by “and”; a condition that tells them apart may be missing. Equal values may be shown once. Results filed as inconclusive are left out. Activity calls are given as the source filed them. Unless noted, the rule behind the calls is not given here.

Experiments:
[1] = qHTS Assay for Identifying Gametocytocidal Compounds (AID 743244; active = well fitted curve in the direction sought with a large enough effect; an effect the other way counts as inactive or inconclusive;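 note: % is set by controls: 0 for no effect and ±100 for the full control effect; actives lower the fluorescent signal which means gametocytes are killed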); settings: P. falciparum 3D7 stage III-V gametocytes, alamarBlue, 72 h; max response: stronger effect = lower value
Procedure, shortened: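 In this qHTS viability screen, late-stage 3D7 gametocytes are incubated with compound for 72 h, then with alamarBlue for 24 h; reduced resorufin fluorescence marks killing.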

[2] = qHTS profiling for inhibitors of Plasmodium falciparum (3D7) proliferation (AID 743322);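 note: infected erythrocytes exposed to compound for 72 h before lysis; 100% = DMSO vehicle wells and 0% = 0.29 µM artemisinin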; settings: P. falciparum 3D7 proliferation; at 28.7 µM (top of the series) unless noted
Procedure, shortened: (§1)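 Parasite DNA was quantified by SYBR Green I fluorescence (ex 485, em 535 nm) after overnight lysis in saponin/Triton buffer at room temperature. Cultures at 0.3% parasitemia and 2.5% hematocrit were first exposed to compound for 72 h at 37 C; signals were normalised to artemisinin (0.29 uM) and vehicle wells.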

[3] = qHTS profiling for inhibitors of Plasmodium falciparum (DD2) proliferation (AID 743323); settings: lower = more inhibition; at 28.7 µM (top of the series) unless noted
Procedure, shortened: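 1536-well qHTS; infected RBCs 0.3% parasitemia/2.5% Hct final; cpd 72 h 37 C 5% CO2; lysis buffer + SYBR Green I, o/n RT dark; FI 485/535; norm. to 0.29 uM artemisinin and DMSO, plate-stack corrected.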

[4] = qHTS profiling for inhibitors of Plasmodium falciparum (HB3) proliferation (AID 743324; active = well fitted curve in the direction sought with a large enough effect; an effect the other way counts as inactive or inconclusive;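 note: 100% = DMSO vehicle wells and 0% = artemisinin-treated control wells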); settings: Plasmodium falciparum HB3 blood-stage proliferation; at 28.7 µM (top of the series) unless noted
Procedure, shortened: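 SYBR Green fluorescence (485 ex/535 em) of lysed cultures, incubated overnight at room temperature in the dark, quantifies parasite DNA. Infected erythrocytes at 0.3% parasitemia and 2.5% hematocrit were exposed 72 h; values normalized to DMSO and 0.29 uM artemisinin controls.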

[5] = qHTS profiling of the MIPE4 collection as inhibitors of Plasmodium falciparum (3D7) proliferation (AID 743344);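 note: scaled between DMSO vehicle wells and 0.29 µM artemisinin as full inhibition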; settings: P. falciparum 3D7 in erythrocytes, SYBR Green DNA fluorescence, 72 h; at 28.5 µM (top of the series) unless noted
Procedure, shortened: as §1

[6] = qHTS profiling of the MIPE4 collection as inhibitors of Plasmodium falciparum (DD2) proliferation (AID 743345); settings: P. falciparum Dd2 in erythrocytes, SYBR Green DNA, 72 h; at 28.5 µM (top of the series) unless noted
Procedure, shortened: as §1

[7] = qHTS profiling of the MIPE4 collection as inhibitors of Plasmodium falciparum (DD2) proliferation (Rep 2) (AID 743346); settings: P. falciparum Dd2 in erythrocytes, SYBR Green DNA, 72 h; at 28.5 µM (top of the series) unless noted
Procedure, shortened: as §1

[8] = qHTS profiling of the MIPE4 collection as inhibitors of Plasmodium falciparum (HB3) proliferation (AID 743347);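 note: plate controls were DMSO vehicle wells for no effect and artemisinin wells for full effect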; settings: P. falciparum HB3 in erythrocytes, SYBR Green DNA, 72 h; at 28.5 µM (top of the series) unless noted
Procedure, shortened: as §1

[9] = qHTS assay for cell viability of the p53RE-bla HCT-116 cell line (AID 743292; active = well fitted curve in the direction sought with a large enough effect; an effect the other way counts as inactive or inconclusive; note: nearly all actives have a fitted effect of over 55% in size; note: potency is the fitted concentration of half-maximal effect); settings: p53RE-bla HCT-116 viability, ATP luminescence, 16 h; series mostly up to 95 µM
Procedure, shortened: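 In this qHTS counter-screen, metabolically competent p53RE-bla HCT-116 cells were counted via their ATP content. Compounds were applied for 16 h at 37 C and luciferase-coupled luminescence was measured.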

Structure (SMILES)	max response [1]	remaining parasite growth % (stronger effect = lower value) [2]	activity, percent of control [3]	remaining proliferation (% of control), lower = more inhibition [4]	parasite growth, % of DMSO control [5]	parasite growth remaining, % of DMSO control (lower = more inhibition) [6]	parasite growth, % of control (lower = inhibition) [7]	growth, % of control [8]	Potency [9]
O=C(O)CCc1ccc(NCc2cccc(Oc3ccccc3)c2)cc1	20.3% (inactive)	29.5%	102%	98.6%	93.6%	87.8%	210%	76.8%	–
C/C(=C\C(=O)Nc1ccccc1C(=O)O)c1ccc2ccccc2c1	90.9% (inactive)	32.7%	101%	–	–	–	–	–	–
O=C(O)c1ccc(-c2c[nH]c3ccc(-c4ccccc4)cc23)cc1C1CCCC1	15.6% (inactive)	-0.426%	0.0014%	-0.0688%	–	–	–	–	–
NC(=O)c1cnccn1	-3.29% (inactive) and 14.5% (inactive)	–	–	–	97.3%	94.9%	45.3%	105%	inactive
C[C@]12CCC(=O)C=C1CC[C@@H]1[C@@H]2[C@@H](O)C[C@@]2(C)[C@H]1CC[C@]2(O)C(=O)CO	5.84% (inactive) and 30.7% (inactive)	98.9%	92.4%	–	–	–	–	–	inactive
CC(C)(Sc1ccc(CCN(CCCCC2CCCCC2)C(=O)NC2CCCCC2)cc1)C(=O)O	7.17% (inactive) and -0.948% (inactive)	98.9%	100%	–	65.2%	91.6%	51.8%	78.8%	12.6 µM (active)
CC(C)(C)NCC(O)c1ccc(O)c(CO)c1 (centres undefined)	0.0655% (inactive) and 23.1% (inactive)	–	–	–	–	–	–	–	–
Cc1cc(Nc2nc(N[C@@H](C)c3ncc(F)cn3)ncc2Cl)n[nH]1	8.89% (inactive)	108%	100%	101%	6.82%	8.04%	21.5%	10.9%	–
N#CC[C@H](C1CCCC1)n1cc(-c2ncnc3[nH]ccc23)cn1	2.34% (inactive)	57.9%	48.8%	18.5%	21.5%	64.4%	55.7%	40.5%	–
COc1nc(-c2ccc3c(c2)OCO3)n(-c2ccc(NC(=O)CSc3ccccc3)cc2)n1	6.75% (inactive)	96.2%	95.9%	94.2%	51.6%	86.8%	61.9%	82%	–
N#Cc1ccc(C(c2ccc(C#N)cc2)n2cncn2)cc1	16.5% (inactive) and 0.241% (inactive)	85.5%	86.6%	95.8%	89.2%	93.7%	123%	101%	–
CS(=O)(=O)Oc1ccc2c(NC(N)=O)c(C(=O)c3ccc(Cl)cc3Cl)oc2c1	25% (inactive)	75.4%	83.2%	94.7%	49.8%	82.7%	33.3%	13.6%	–
CC1(C)Cc2c(-c3ccccc3)c(-c3ccc(Cl)cc3)c(CC(=O)O)n2C1	1.94% (inactive)	6.49%	13.4%	7.77%	61%	90.7%	63.6%	82.7%	–
Cc1c(C)c2c(c(C)c1O)CCC(C)(COc1ccc(CC3SC(=O)NC3=O)cc1)O2 (centres undefined)	13.5% (inactive) and 17.4% (inactive)	93.1%	80%	46.8%	35.4%	83.4%	43.6%	62.4%	–
Oc1cccc(-c2nc(N3CCOCC3)c3oc4ncccc4c3n2)c1	-13.9% (inactive)	-0.106%	2.54%	1.45%	6.68% [at 57.5 µM]	8.08% [at 57.5 µM]	21.1% [at 57.5 µM]	5.67% [at 57.5 µM]	–
Cc1oncc1C(=O)Nc1ccc(C(F)(F)F)cc1	50.5% (inactive) and -6.39% (inactive) and -7.89% (inactive)	104% and 91.9%	94.9% and 88.9%	95% and 87.2%	13.7%	102%	61.2%	10.6%	–
Cc1ccc(NC(=O)c2cccc(C(C)(C)C#N)c2)cc1Nc1ccc2ncn(C)c(=O)c2c1	-12.3% (inactive)	34.8%	49.3%	7.17%	17.3%	39.9%	51%	16.2%	–
O=C(Nc1ccc(F)c(C(F)(F)F)c1)Nc1nnc(-c2ccncc2)s1	6.18% (inactive)	94.5%	90%	67.6%	19.3%	14.4%	25.2%	4.4%	–
CCC(C)N(C)C(=O)c1cc2ccccc2c(-c2ccccc2Cl)n1 (centres undefined)	24.9% (inactive)	86.5%	80.9%	42%	39%	83.4%	53.7%	53.6%	–
CC1(C)CNc2cc(NC(=O)c3cccnc3NCc3ccncc3)ccc21	-7.52% (inactive)	70.1%	68.6%	5.63%	53.8%	86.3%	42.2%	30.1%	–
C#Cc1cccc(Nc2ncnc3cc(OCCOC)c(OCCOC)cc23)c1	10.7% (inactive) and -0.582% (inactive)	12.2%	27.9%	6.23%	24.3%	50.4%	43.1%	4.75%	–
COc1ccccc1-c1cccc(-c2c(O)c3cc(C#N)c(Cl)cc3[nH]c2=O)c1	99.8% (inactive)	97.4%	76%	74.9%	37.5% [at 57.5 µM]	84.4% [at 57.5 µM]	32.5% [at 57.5 µM]	14.1% [at 57.5 µM]	–
